# Laboratory results as given in PubChem BioAssay (NCATS).
# Values joined by “and” are separate entries in the source; they are usually repeats but may differ in a detail not shown here. Equal entries are not always repeated. Records with an inconclusive call do not appear. Entries that show only a call come without a potency. Active and inactive are the calls of the source. Unless noted, the call rests on the fitted dose curve; in most records, active means well fitted curve in the direction sought with a large enough effect; inconclusive means small, poorly fitted or top-dose-only effect, or another doubt; inactive means no such curve, though single readings can be large; an effect the other way counts as inactive or inconclusive.
# Columns and labels:
# [1] = target: Calcium and integrin-binding protein 1 (Homo sapiens) (UniProt Q99828); test: Primary qHTS for Identification of Calcium Integrin Binding Protein 1 (CIB1) Competitor (AID 1508620); details: CIB1-GST / FITC-alphaIIb peptide fluorescence polarization; series mostly up to 114 µM;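 further: GST tagged CIB1 binding a fluorescein labelled alphaIIb integrin peptide tracer; top concentration of the series differs between compounds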
# Chain of Calcium and integrin-binding protein 1 (Homo sapiens) (Q99828 whole entry, looked up): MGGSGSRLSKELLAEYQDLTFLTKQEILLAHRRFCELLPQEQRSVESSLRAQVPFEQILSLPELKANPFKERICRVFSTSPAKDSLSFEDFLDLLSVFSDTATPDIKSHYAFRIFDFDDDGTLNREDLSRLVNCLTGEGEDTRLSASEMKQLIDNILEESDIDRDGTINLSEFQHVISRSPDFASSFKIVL
# How it was run: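 CIB1-GST (1 uM final) and compound incubated 15 min at room temperature before adding FITC-alphaIIb peptide tracer (100 nM final). Competition for binding read by fluorescence polarization (ex 480, em 540) after another 15 min at room temperature.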
# [2] = Primary qHTS for inhibitors of nuclear receptor binding SET domain protein 2 (NSD2) in an isogenic RCH-ACV NSD2 p.E1099K mutant (9B) (AID 1645876); details: RCH-ACV (leukaemia line) NSD2 E1099K (9B) viability, CellTiter-Glo, 72 h; series mostly up to 44.9 µM; further: nearly all actives have a fitted effect of over 70% in size; further: potency means the concentration at half of the fitted maximal effect
# [3] = target: Cytochrome P450 2D6 (Homo sapiens) (UniProt P10635); test: Cytochrome P450 family 2 subfamily D member 6 (CYP2D6) small molecule antagonists: luciferase biochemical (cell-free) qHTS assay (AID 1645840; active means well fitted curve in the direction sought with a large enough effect in the repeat runs; an effect the other way counts as inactive or inconclusive; further: potency means the concentration at half of the fitted maximal effect; nearly all actives have a fitted effect of over 55% in size); details: P450-Glo CYP2D6 enzyme, luciferin luminescence, 1 h; series mostly up to 57.4 µM
# Chain of Cytochrome P450 2D6 (Homo sapiens) (P10635 whole entry, looked up): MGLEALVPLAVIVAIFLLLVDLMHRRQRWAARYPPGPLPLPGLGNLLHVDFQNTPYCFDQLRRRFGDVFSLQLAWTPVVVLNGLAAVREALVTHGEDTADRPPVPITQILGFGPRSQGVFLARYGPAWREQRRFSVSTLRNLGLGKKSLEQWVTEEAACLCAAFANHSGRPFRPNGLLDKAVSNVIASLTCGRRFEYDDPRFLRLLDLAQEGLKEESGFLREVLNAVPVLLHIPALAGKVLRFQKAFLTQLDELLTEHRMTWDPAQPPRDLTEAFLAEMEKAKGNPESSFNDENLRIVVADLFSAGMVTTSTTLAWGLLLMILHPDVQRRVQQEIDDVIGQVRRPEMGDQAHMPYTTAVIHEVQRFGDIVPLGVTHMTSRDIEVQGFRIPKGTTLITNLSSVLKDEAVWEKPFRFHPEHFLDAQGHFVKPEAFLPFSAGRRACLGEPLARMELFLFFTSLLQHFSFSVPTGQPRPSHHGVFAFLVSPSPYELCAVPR
# How it was run: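 P450-Glo luminescent screen: recombinant CYP2D6 enzyme–proluciferin substrate mix preincubated with compound 10 min at room temperature, then NADPH regeneration added for 1 h at room temperature. Detection reagent added for 20 min; luciferin light read as relative luminescence units.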
# [4] = target: Cytochrome P450 2C9 (Homo sapiens) (UniProt P11712); test: Cytochrome P450 family 2 subfamily C member 9 (CYP2C9) small molecule antagonists: luciferase biochemical (cell-free) qHTS assay (AID 1645842; active means well fitted curve in the direction sought with a large enough effect in the repeat runs; an effect the other way counts as inactive or inconclusive; further: potency means the concentration at half of the fitted maximal effect; nearly all actives have a fitted effect of over 55% in size); details: P450-Glo CYP2C9 enzyme assay, luciferin luminescence; series mostly up to 57.4 µM
# Chain of Cytochrome P450 2C9 (Homo sapiens) (P11712 whole entry, looked up): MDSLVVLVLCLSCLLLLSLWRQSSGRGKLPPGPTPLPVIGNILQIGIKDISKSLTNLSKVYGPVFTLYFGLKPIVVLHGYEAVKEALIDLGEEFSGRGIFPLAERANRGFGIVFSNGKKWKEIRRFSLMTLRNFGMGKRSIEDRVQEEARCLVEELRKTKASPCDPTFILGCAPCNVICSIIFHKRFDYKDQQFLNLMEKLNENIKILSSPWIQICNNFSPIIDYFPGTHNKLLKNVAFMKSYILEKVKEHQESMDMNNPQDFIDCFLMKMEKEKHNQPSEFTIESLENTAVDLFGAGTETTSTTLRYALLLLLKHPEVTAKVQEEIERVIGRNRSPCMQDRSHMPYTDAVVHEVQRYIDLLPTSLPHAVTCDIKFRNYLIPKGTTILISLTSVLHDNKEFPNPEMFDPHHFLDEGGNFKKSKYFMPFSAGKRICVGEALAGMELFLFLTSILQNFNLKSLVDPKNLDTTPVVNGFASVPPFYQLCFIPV
# How it was run: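 Luminescence, after 20 min with luciferin detection reagent, reflected CYP2C9 turnover during a 1 h NADPH-driven reaction at 37C. Enzyme-substrate mix contained 0.4% bovine serum albumin and was preincubated with compound 10 min at room temperature.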
smiles,measurement,setting,value
COc1ccc(CCO[C@@H]2O[C@H](CO[C@@H]3OC[C@H](O)[C@H](O)[C@H]3O)[C@@H](O)[C@H](O)[C@H]2O)cc1,Potency,[1],inactive
same,Potency,[2],inactive
COc1cc(OC)c(/C=C/S(=O)(=O)Cc2ccc(OC)c(NCC(=O)O)c2)c(OC)c1,Potency,[1],inactive
same,Potency,[2],57.8 nM (active) and 59 nM (active)
CC1=C(C(=O)O[C@@H]2O[C@H](COC3OCC(O)C(O)C3O)[C@@H](O)[C@H](O)[C@H]2O)C(C)(C)CCC1 (some centres undefined),Potency,[1],inactive
same,Potency,[2],inactive
CC1CC(O)C2(OC1=O)OC1C(O)C3C4CCC5CC(OC6OC(CO)C(O)C(O)C6OC6OC(C)C(O)C(O)C6O)CCC5(C)C4CCC3(C)C1C2C (centres undefined),Potency,[1],inactive
same,Potency,[2],inactive
C[C@@H]1C[C@@H]2O[C@H]2/C=C\C=C\C(=O)Cc2c(Cl)c(O)cc(O)c2C(=O)O1,Potency,[1],inactive
same,Potency,[2],1.01 µM (active)
CC(=O)O[C@H]1CC[C@@]2(C)C(CC[C@@H](C)[C@]23Cc2c(O)cc4c(c2O3)CN([C@@H](CCC(=O)O)C(=O)O)C4=O)C1(C)C (some centres undefined),Potency,[1],inactive
same,Potency,[2],inactive
C[C@]12C[C@@H](O)[C@@H]3C[C@@]1(O[C@@H]1O[C@H](CO)[C@@H](O)[C@H](O)[C@H]1O)[C@]3(COC(=O)c1ccccc1)C(=O)O2,Potency,[1],inactive
same,Potency,[2],inactive
CC(C)CC1NC(=O)C2CC3(O)c4ccccc4NC3N2C1=O (centres undefined),Potency,[1],inactive
same,Potency,[2],inactive
CC1CCC2(OC1)OC1CC3C4CCC5C[C@@H](O[C@@H]6O[C@H](CO[C@@H]7OC[C@@H](O)[C@H](O)[C@H]7O)[C@H](O)[C@H](O)[C@H]6O)CC[C@]5(C)C4CC[C@]3(C)C1C2C (some centres undefined),Potency,[1],inactive
same,Potency,[2],inactive
CC(=O)O[C@H]1CC(C)(C)CC2[C@@]13[C@H](O)C[C@]1(C)[C@@]2(CCC2[C@@]4(C)CC[C@H](O[C@@H]5OC[C@H](O[C@@H]6O[C@H](CO)[C@@H](O)[C@H](O)[C@H]6O[C@@H]6OC[C@@H](O)[C@H](O)[C@H]6O)[C@H](O)[C@H]5O[C@@H]5O[C@H](CO)[C@@H](O)[C@H](O)[C@H]5O)C(C)(C)C4CC[C@]21C)O[C@@H]3O (some centres undefined),Potency,[1],inactive
same,Potency,[2],0.346 µM (active)
Cc1ccc([N+](=O)[O-])cc1S(=O)(=O)N(C)/N=C/c1cnc2ccc(Br)cn12,Potency,[1],inactive
same,Potency,[2],12.9 nM (active) and 93.4 nM (active)
CC(=O)c1c(O)cc(O[C@@H]2O[C@H](CO)[C@@H](O)[C@H](O)[C@H]2O)cc1O,Potency,[1],inactive
same,Potency,[2],inactive
C[C@@H]1O[C@@H](O[C@@H]2CO[C@@H](O[C@H]3CC[C@@]4(C)C(CC[C@]5(C)C4CC=C4[C@@H]6CC(C)(C)CC[C@]6(C(=O)O[C@@H]6O[C@H](CO)[C@@H](O)[C@H](O)[C@H]6O)CC[C@]45C)[C@]3(C)CO)[C@H](O)[C@H]2O[C@@H]2O[C@H](CO)[C@@H](O)[C@H](O)[C@H]2O)[C@H](O)[C@H](O)[C@H]1O (some centres undefined),Potency,[1],inactive
same,"activity change, negative = viability loss",[2],-16% [at 9.23 µM] (inactive)
COc1cc(C)c(C(=O)Oc2cc(C)c(C(=O)Oc3cc(C)c(C(=O)NC(C)C(=O)O)c(O)c3)c(O[C@@H]3O[C@H](CO)[C@@H](O)[C@H](O)[C@H]3OC(C)=O)c2)c(OC)c1 (some centres undefined),Potency,[1],inactive
same,Potency,[2],inactive
C=C1CCCC2(C)CC3(OC)OC(=O)C(C)=C3CC12 (centres undefined),Potency,[1],inactive
same,Potency,[2],inactive
CC/C=C\C/C=C\C/C=C\CCCCCCCC(=O)OCC(O)COC1OC(CO)C(O)C(O)C1O (centres undefined),Potency,[1],inactive
same,Potency,[2],inactive
COC(=O)C1=CO[C@@H](O[C@@H]2O[C@H](CO)[C@@H](O)[C@H](O)[C@H]2O)[C@@H]2[C@@](C)(O)[C@@H](OC(=O)/C=C/c3ccc(O)cc3)C[C@]12O,Potency,[1],inactive
same,Potency,[2],inactive
CC(=O)N1CCc2ccc(O)c(OC3OC(COC4OCC(O)(CO)C4O)C(O)C(O)C3O)c2C1Cc1ccc(O)cc1 (centres undefined),Potency,[1],inactive
same,Potency,[2],inactive
Cc1csc(NC(=O)c2ccc(COc3cccc(Cl)c3)o2)n1,Potency,[3],19 µM (active)
same,Potency,[4],7.56 µM (active)
C[C@H](C/C=C/C(C)(C)O)[C@H]1CC[C@@]2(C)[C@@H]3[C@@H](O[C@@H]4O[C@H](CO)[C@@H](O)[C@H](O)[C@H]4O)C=C4C(CC[C@H](O)C4(C)C)[C@]3(C=O)CC[C@]12C (some centres undefined),Potency,[1],inactive
same,Potency,[2],inactive
C=C1C(=O)O[C@H](CCC)[C@H]1C(=O)O,Potency,[1],inactive
same,Potency,[2],inactive
C[C@@H]1O[C@@H](O[C@H]2[C@H](O)[C@@H](O[C@@H]3O[C@H](CO)[C@@H](O)[C@H](O[C@@H]4O[C@H](CO)[C@@H](O)[C@H](O)[C@H]4O)[C@H]3O)[C@H](O[C@H]3CC[C@@]4(C)C(=CC[C@@H]5C4CC[C@@]4(C)C5C[C@@H]5OC6(CC[C@@](C)(CO[C@@H]7O[C@H](CO)[C@@H](O)[C@H](O)[C@H]7O)O6)[C@@H](C)[C@@H]54)C3)O[C@@H]2CO)[C@H](O)[C@H](O)[C@H]1OC1OC(CO)C(O)C(O)C1O (some centres undefined),"activity change, negative = inhibition",[1],-2.87% [at 12.4 µM] (inactive)
same,outcome,[2],inactive [at 9.23 µM]
